# Pf growth 48h: Primary qHTS for delayed death inhibitors of the malarial parasite plastid, 48 hour incubation. 310,000 compounds, 5.9% hits. AID 504832, 2011. P. falciparum luciferase growth in erythrocytes, 48 h. Potency, µM (series often up to 28.7 µM), inactives show at the highest dose activity change, negative = inhibition, usual class: inhibitors; further: potency means the concentration at half of the fitted maximal effect
#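 Here the parasites carry a stable luciferase gene and grow inside erythrocytes in Albumax-based RPMI medium with compound for one erythrocytic cycle. Activity is scored as loss of luminescent signal.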
# MARV entry inh: qHTS for inhibitors of binding or entry into cells for Marburg Virus. Marburg virus pseudotyped entry inhibition, cell reporter. Potency, µM (series often up to 37.8 µM), without a hit: top-dose activity change, negative = inhibition, actives largely listed as inhibitors. 300,000 compounds, 1.8% hits; calls by dose curve; tested in HEK293 cells; further: potency means the concentration at half of the fitted maximal effect
# Pf growth 96h: Primary qHTS for delayed death inhibitors of the malarial parasite plastid, 96 hour incubation | P. falciparum luciferase reporter growth, 96 h | Potency, µM (titrated, usually from 28.7 µM), inactives show top-dose activity change, negative = inhibition, actives largely listed as inhibitors | 320,000 compounds, 6.9% hits; further: potency means the concentration at half of the fitted maximal effect
#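 Compounds incubated with erythrocytes infected by luciferase-expressing P. falciparum (2% hematocrit, 0.05% parasitemia final) for 96 hours, 37 C in 5% CO2. Growth inhibition scored as decreased luciferase luminescence.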
# HCMV antiviral: qHTS Assay for inhibitors of the human cytomegalovirus (HCMV); activity change, negative = inhibition, % at 57.5 µM; AID 1259415, 2018; 410,000 compounds, 4.5% hits; HFF cells, HCMV-luciferase reporter, 72 h; hits give low values; in the data active means activity change below about -60%; inconclusive means no clear call, values can overlap the other calls; inactive means above about -39%
#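 Luciferase read-out from HCMV-luciferase-infected HFFs (MOI 1 PFU/cell) 72 h post infection at 37C; compounds added after 16 h cell attachment; activity normalized between buffer-only basal and Salinomycin (10uM) inhibitor controls.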
# LASV entry inh: qHTS for Inhibitors of binding or entry into cells for Lassa Virus | 300,000 compounds, 1.2% hits | Potency, µM (highest dose often 37.9 µM), inactives show top-dose activity change, negative = inhibition, actives largely listed as inhibitors | Lassa virus pseudotype entry inhibition, cell reporter; calls by dose curve; tested in HEK293 cells; further: potency means the concentration at half of the fitted maximal effect; nearly all actives have a fitted effect of over 50% in size
# HCV inhibitor: qHTS Assay for Inhibitors of Hepatitis C Virus (HCV). Huh7.5.1 HCVcc-Cre infection, luciferase reporter, 44 h. Potency, µM (doses to about 41.8 µM), inactives show at the highest dose activity change, negative = inhibition, actives largely listed as inhibitors. 340,000 compounds, 3.4% hits; further: potency means the concentration at half of the fitted maximal effect
#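 Compounds are dispensed onto cells plated 4 h earlier at 1,000 per well, with HCVcc-Cre virus (about 0.5 moi) added next. Following 44 h of culture, luminescent signal is measured for 15 sec after 15 min with substrate at room temperature.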
# Active calls of the source: *; ? = inconclusive; · = no result given; + = active, no number; ! = not active in a repeat; [ ] = dose if it differs, or a comment. Compounds with a hit are over-represented: about 14% of the library has one in this group of screens. Unless noted, the call rests on the fitted dose curve; in most records, active means well fitted inhibition curve with a large enough effect; inconclusive means small, poorly fitted or top-dose-only effect, or another doubt; inactive means no such curve, though single readings can be large or run the other way. On the % scale 0 is the no-effect control and ±100 the full control effect.
SMILES,Pf growth 48h,MARV entry inh,Pf growth 96h,HCMV antiviral,LASV entry inh,HCV inhibitor
CCOC(=O)C1CCN(S(=O)(=O)c2ccc(OC)c(OC)c2)CC1,·,-2%,3%,-22,9%,-3%
O=C(NCc1nc2ccccc2[nH]1)c1c(F)cccc1F,·,-2%[46.1 µM],·,-1,?,·
COc1ccc(NC(=O)c2cccc(OC(=S)N3CCOCC3)c2)cc1,?,·,49%,-6,·,?
CCOC(=O)C1=C(CSc2nc(C)cc(C)c2C#N)OC(N)=C(C#N)[C@H]1c1cccs1,·,-29%[46.1 µM],·,·,·,·
COc1cccc(CC2(CO)CCCN(Cc3ccc(C)s3)C2)c1 (stereo not drawn),?,?,?,-20,0%,0%
CCc1ccc(-n2c(=O)c3sc4ccccc4c3n(CC(=O)NC3CCCCC3)c2=O)cc1,·,13%[46.1 µM],·,13,8%[46.1 µM],·
COc1ccc(CNCCc2cccc(F)c2)c2ccccc12,?,·,13µM*,·,·,·
COC(=O)[C@@]12CCCCN1[C@H](c1ccc(-c3ccc4c(c3)OCO4)c(OC)c1)[C@@H]1C(=O)N(C)C(=O)[C@@H]12,5.2µM*,·,13µM*,5,·,?
CC(C)CCNC(=O)c1ccc(Cn2c(SCC(N)=O)nc3ccccc3c2=O)cc1,·,·,·,-23,-20%[46.1 µM],·
Oc1ccccc1-n1c(-c2ccccc2)ccc1-c1ccccc1,9.3µM*,·,5.9µM*,-76*,·,?
Cc1ccc(-c2cc(C(F)F)n3ncc(C(=O)N4CCCCC4c4cccnc4)c3n2)cc1 (stereo not drawn),1.7µM*,?,4.1µM*,0,?,?
COC(=O)c1scc(-c2ccccc2)c1S(=O)(=O)Nc1cccc(C)c1C,·,·,·,31,29%[46.1 µM],·
CN(NC(=O)c1ccccc1F)c1ccc([N+](=O)[O-])cn1,9%,26%[46.1 µM],24%,-36,-1%,-6%
Cc1nc2ccccn2c(=O)c1CCN1CCC(C(=O)c2ccc(F)cc2)CC1,?,6.3µM*!,11µM*,-38,-10%,?
O=C(CC1C(=O)N(c2ccccc2)C(=O)N1CCC1=CCCCC1)Nc1ccc(F)cc1 (stereo not drawn),·,?,·,-5,-6%[46.1 µM],·
Cc1oc(-c2ccccc2Cl)nc1CN1CCCC1c1ccc(F)cc1 (stereo not drawn),?,·,6.6µM*,16,·,-13%
CSc1c(C#N)sc(=S)n1-c1ccc(C)cc1,?,2%[46.1 µM],10µM*,2,-19%,19%
Cc1cc(SCC(=O)N(C)C2CCCCC2)nc2ccccc12,·,·,·,-24,·,4%
COc1ccc(/C=N/Nc2nnc(-c3ncc[nH]3)c3ccccc23)cc1,98%,29%,189%,·,18%,-5%
CC(C[N+](C)(C)C)OC(=O)C1(c2ccccc2)CCCC1 (stereo not drawn),10µM*,·,?,-12,·,7%
CCN(Cc1ccccc1)S(=O)(=O)c1cc(C(=O)NCC2CCCCC2)ccc1OC,?,?,12µM*,-83*,?,?
O=C(CCl)Nc1ccc(S(=O)(=O)Nc2nccs2)cc1,2.3µM*,?,1.5µM*,-30,?,?
CC(C)CCn1c(CN2CCN(Cc3ccccc3)CC2)nc2c1c(=O)n(C)c(=O)n2C,4.7µM*,?,?,40,-21%,-28%
Cc1cc(=O)oc2c(C)c(OC(C)C(=O)N3CC[C@@]4(O)CCCC[C@H]4C3)ccc12 (stereo partly drawn),?,·,?,46,·,-18%
O=C(CCNC(=O)c1ccc([N+](=O)[O-])cc1)NNC(=O)c1ccccc1F,10%,·,-20%,0,·,12%
SMILES,Pf growth 48h,MARV entry inh,Pf growth 96h,HCMV antiviral,LASV entry inh,HCV inhibitor
CCN(C(=O)C1CCC(CNS(=O)(=O)c2cccc3nsnc23)CC1)c1ccccc1 (stereo not drawn),·,-5%[46.1 µM],·,-24,?,·
CCS(=O)(=O)N1CC(=O)N(c2cccc(Cl)c2C)C(C)(C(=O)NC2CCCCC2)C1 (stereo not drawn),·,·,·,0,11%[46.1 µM],·
COCCCNC(=S)N1CCC(C(=O)c2ccc(Cl)cc2)CC1,-2%,?,?,-18,?,4µM*
Cc1ccc(CC(=O)Nc2cc(C)on2)cc1,31%,8%,?,·,10%,-15%
CN(C)C(=O)Oc1cccc(OCc2n(C)c3ccccc3[n+]2C)c1,?,1%,2.9µM*,-19,1%,16%
COC(=O)c1cc2c(ccn2-c2ccc(F)cc2)n1CC(C)C,?,0%,?,-6,0%,11µM*
C/C1=C\CCCCc2cc(O)ccc2OC(=O)CC1,·,·,·,-19,·,·
CCOC(=O)Cc1ncccc1C(=O)Nc1ccc(Oc2ccccc2)cc1,8.3µM*,?,12µM*,-98*,12%,-9%
COC(=O)C1=C(c2ccc3ccccc3c2)C[C@@H]2CC[C@H]1N2C,?,·,10%,-15,·,1%
Cc1ccc(C)c2sc(N3CCN(C(=O)c4ccc([N+](=O)[O-])o4)CC3)nc12,0.83µM*,13µM*,0.33µM*,-7,?,?
COC(=O)Cn1c(=O)c2cccn2c2ccc(F)cc21,·,-1%[46.1 µM],·,-7,6%[46.1 µM],·
CCn1cc[n+](C)c1P(c1ccccc1)c1ccccc1,1.3µM*,·,?,-76*,·,9%
O=C(C1CC1)N1CCc2cc(Br)cc(S(=O)(=O)N3CCN(c4cccc(C(F)(F)F)c4)CC3)c21,·,2%[46.1 µM],·,14,15%[46.1 µM],·
CC(C)CCNC(=O)CCc1nnc(Cc2c[nH]c3ccccc23)o1,-15%,·,?,25,·,3%
COC(=O)c1cc2c(ccn2-c2ccc(F)cc2)n1Cc1ccc(OC(C)=O)cc1,?,-1%,?,-1,?,8.9µM*
CCCNC(=O)C(Cc1ccc(I)cc1)NC(=O)C1CC1 (stereo not drawn),-3%,·,-44%,-37,·,10%
CC(C)C[C@H]1CNC(=O)C(=O)N1CC1CCN(CCC(C)c2ccccc2)CC1 (stereo partly drawn),·,·,·,-26,·,·
Cc1cc(C(=O)Nc2cnn(C(C)(C)C(=O)NCc3ccco3)c2)c(C)o1,·,·,·,-5,·,·
Nc1c(Cl)nc(-c2ccccc2)nc1Cl,16%,·,14%,-72*,·,?
Cc1ccc(C(=O)CSc2nnc(CNc3ccc(C)cc3C)n2Cc2ccco2)cc1,?,?,4%,17,26µM*,?
